The nature of assay [1]: P-glycoprotein substrates identified in KB-8-5-11 adenocarcinoma cell line, qHTS therapeutic library screen (AID 1346987). Further: nearly all actives have a fitted effect of over 65% in size. The essentials: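 P-gp-mediated resistance screen: KB-8-5-11 cells treated 72 h with compounds in dose-response. CellTiter-Glo viability.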
In general terms: Quantitative high-throughput screening tests each substance at several concentrations.

The nature of assay [2]: qHTS of pediatric cancer cell lines to identify multiple opportunities for drug repurposing: Primary screen for TC32 cells (AID 1347089). Further: nearly all actives have a fitted effect of over 60% in size. The essentials:
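A viability screen of TC32 cells was run over 48 h, with primary MIPE doses spanning 0.78 nM–46 µM and NPC doses 0.59 nM–46 µM. ATP luminescence (CellTiter-Glo) served as the read-out.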

The structures appear in SMILES notation. “And” between values parts separate entries of the source, which are not always exact repeats. Equal entries are not always repeated. Results filed as inconclusive are left out. Some structures have more than one record in an assay (separate samples or runs), and their calls can disagree. The source made the active and inactive calls. The call rests on the fitted dose curve; in most records, active means well fitted curve in the direction sought with a large enough effect; inconclusive means small, poorly fitted or top-dose-only effect, or another doubt; inactive means no such curve, though single readings can be large; an effect the other way counts as inactive or inconclusive.
Potency means the concentration at half of the fitted maximal effect.

Regarding `CCC(=C(CC)c1ccc(O)cc1)c1ccc(O)cc1`, the Potency result in assay [1] and in assay [2] was “inactive” each time.
In the case of `COc1ccc2ccc(=O)oc2c1CC=C(C)C`, the Potency result in assay [1] and in assay [2] was “inactive” throughout.
As for `CSc1cccc(Nc2ncc3cc(-c4c(Cl)cccc4Cl)c(=O)n(C)c3n2)c1`, the Potency entry in assay [1] is “inactive and 1.3 µM (active)”. Besides, the Potency entry in assay [2] is “inactive”.
On to `CCCCCCCCCCCCCCCC(=O)O[C@H]1[C@@H](O)[C@@H](O)[C@@H]([C@H](NC(=O)[C@@H]2C[C@@H](CCC)CN2C)[C@H](C)Cl)O[C@@H]1SC`, for which the Potency entry in assay [1] and in assay [2] was “inactive” throughout.
Take `CO[C@H]1/C=C\O[C@@]2(C)Oc3c(C)c(O)c4c(O)c(c5c(nc6cc(C)ccn65)c4c3C2=O)NC(=O)C(C)=CC=C[C@H](C)[C@H](O)[C@@H](C)[C@@H](O)[C@@H](C)[C@H](OC(C)=O)[C@H]1C`: the Potency result in assay [1] and in assay [2] was “inactive” throughout.
For the molecule `O=C(c1ccc(F)c(F)c1Nc1ccc(I)cc1F)N1CC(O)([C@H]2CCCCN2)C1`, the Potency in assay [1] was 20.9 µM (active). Moreover, the Potency entry in assay [2] was “inactive”.
Take `Cc1ccc2c(c1)c1c(n2CCc2ccc(C)nc2)CCN(C)C1`: the Potency result in assay [1] and in assay [2] was “inactive” throughout.
As to `N#Cc1ccc(Oc2ccc3c(c2)COB3O)cc1`, the Potency result in assay [1] and in assay [2] was “inactive” throughout.
On to `Cc1cccc(-c2[nH]c(C(C)(C)C)nc2-c2ccc3c(c2)OCO3)n1`, for which the Potency in assay [1] is 10.3 µM (active); in assay [2], 8.29 µM (active).
For `CC(C)N(CCCNC(=O)Nc1ccc(C(C)(C)C)cc1)C[C@H]1O[C@@H](n2cc(Br)c3c(N)ncnc32)[C@H](O)[C@H]1O`, the Potency result in assay [1] and in assay [2] was “inactive” throughout.
Take `CC(=O)NCCC(=O)N[C@@H](CCC(N)=O)C(=O)N[C@@H](CO)C(=O)N[C@@H](CCC(N)=O)C(=O)N[C@@H](CCC(N)=O)C(=O)N[C@H](C(=O)N[C@@H](Cc1ccccc1)C(=O)N[C@]1(C)CCCCCCC=CCCC[C@@](C)(C(=O)N[C@@H](CCC(N)=O)C(=O)N[C@@H](CC(N)=O)C(N)=O)NC(=O)[C@H](CC(C)C)NC(=O)[C@H](CC(C)C)NC(=O)[C@@H](CCCNC(=N)N)NC(=O)[C@H](Cc2c[nH]c3ccccc23)NC(=O)[C@H](CC(C)C)NC(=O)[C@H](CC(N)=O)NC1=O)[C@H](C)O`: the Potency entry in assay [1] and in assay [2] was “inactive” each time.

The values above are taken from PubChem BioAssay (NCATS).
